MARV entry inh – inhibitors of Marburg virus binding or cell entry; Marburg virus pseudotyped entry inhibition, cell reporter; Potency, µM (top dose mostly 37.8 µM), most hits filed as inhibitors; 300,000 tested, 1.8% active; calls by dose curve; tested in HEK293 cells
Cycloheximide cs – affects cycloheximide protein synthesis inhibition readout, counter-screen. cell reporter, cycloheximide protein synthesis inhibition counterscreen. max response, %. 300,000 tested, 12% active; in the data active means max response mostly above about 13%, no sharp cut-off; inactive means mostly below about 14%; further: read at 38.3 µM for the half of the compounds with a filed dose
Shiga inhibitor – Shiga toxin inhibition | Vero cells, Shiga toxin protein synthesis inhibition reporter | inhibition, % at 38.7 µM | 290,000 tested, 9.2% active | AID 2315; in the data active means inhibition mostly above about 28%, no sharp cut-off; inactive means mostly below about 43%
AMA1 RON2 block – disrupts binding of P. falciparum AMA1 to RON2; AlphaScreen AMA1-biotinylated RON2 peptide binding; Potency, µM (top dose mostly 58.2 µM), actives largely listed as inhibitors; 360,000 tested, 0.2% active; AID 720542; active means well fitted inhibition curve with a large enough effect; inconclusive means small, poorly fitted or top-dose-only effect; inactive means no such curve, though single readings can be large or run the other way; further: nearly all actives have a fitted effect of over 45% in size
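AMA1 (3D7) with his tag at 25 nM final met compounds first, then biotinylated RON2 peptide at 25 nM; detection used donor plus acceptor beads, 10 µg/mL apiece, read by AlphaScreen after 30 min at room temperature.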
Lassa entry inh – Lassa virus entry inhibition | Lassa virus pseudotype entry inhibition, cell reporter | Potency, µM (highest dose often 37.9 µM), usual class: inhibitors | 300,000 tested, 1.2% active; calls by dose curve; tested in HEK293 cells; further: nearly all actives have a fitted effect of over 50% in size
Hits are given with their value. The entries come from a sample that favours hits as a whole.

What do the screens show for `C=C(C)COc1ccc(-c2[nH]ncc2Oc2ccccc2OC)c(O)c1`?
MARV entry inh: inactive; Cycloheximide cs: inactive; Shiga inhibitor: inactive; AMA1 RON2 block: inactive; Lassa entry inh: inconclusive

Results for O=C(c1cc(COc2ccc(F)cc2F)on1)N1CCSCC1 ?
MARV entry inh: inconclusive; Cycloheximide cs: 58; Shiga inhibitor: 85; AMA1 RON2 block: inactive; Lassa entry inh: inconclusive

Results for CCOC(=O)c1c(C)[nH]c(C)c1S(=O)(=O)N(C)CC(=O)N1CCN(c2cccc(C)c2C)CC1 ?
Lassa entry inh: inactive

What do the screens show for `COC(=O)c1ccc(NC(=O)COC(=O)COc2cccc3c2OC(C)(C)C3)cc1`?
AMA1 RON2 block: inactive

Results for O=C(Nc1ccc(OC(F)(F)F)cc1)c1ccc2nccnc2c1 ?
MARV entry inh: inconclusive; Cycloheximide cs: 27; Shiga inhibitor: 79; AMA1 RON2 block: inactive; Lassa entry inh: inactive

Results for O=C(Nc1ccc2c(c1)OCCO2)c1ccc(Br)cc1 ?
MARV entry inh: 3.98µM; Cycloheximide cs: 32.6; Shiga inhibitor: inactive; AMA1 RON2 block: inactive; Lassa entry inh: inconclusive

What do the screens show for `Cc1ccc(NC(=O)c2nsc(Cl)c2Cl)cc1`?
Cycloheximide cs: 56; Shiga inhibitor: 70; AMA1 RON2 block: inactive

How did Cc1ccccc1OCCn1cnc2c(N)ncnc21 do in these assays?
MARV entry inh: inactive; Cycloheximide cs: 11; Shiga inhibitor: inactive; AMA1 RON2 block: inactive; Lassa entry inh: inactive

Results for COc1ccc(C2c3[nH]c4ccccc4c3CCN2CCCn2cccn2)c(C)c1C (stereo not given) ?
MARV entry inh: inconclusive; Cycloheximide cs: inactive; Shiga inhibitor: inactive; AMA1 RON2 block: inconclusive; Lassa entry inh: inactive

Results for CC1Cc2cc(-c3csc(NC(=O)CCl)n3)ccc2N1C(=O)C1CC1 (stereo not given) ?
MARV entry inh: inactive; AMA1 RON2 block: inactive; Lassa entry inh: inactive

What do the screens show for `Cc1cccc(OCC(=O)Nc2cc(C)ccc2O)c1`?
MARV entry inh: inactive; Cycloheximide cs: 21; Shiga inhibitor: 30; AMA1 RON2 block: inactive; Lassa entry inh: inactive

How did CCOC(=O)c1[nH]c(C)c(C(=O)OCC(=O)N2CCc3ccccc32)c1C do in these assays?
MARV entry inh: inconclusive; Cycloheximide cs: inactive; Shiga inhibitor: inactive; AMA1 RON2 block: inactive; Lassa entry inh: inactive

How did CC(=O)Nc1ccc(C(=O)CSc2cc(C)c3cccc(C)c3n2)cc1 do in these assays?
MARV entry inh: inconclusive; Cycloheximide cs: inactive; Shiga inhibitor: inactive; AMA1 RON2 block: inactive; Lassa entry inh: inactive

What do the screens show for `N/C(=N\OC(=O)Cc1cccs1)c1ccc(Cl)cc1`?
Cycloheximide cs: 31.4; Shiga inhibitor: 41.4; AMA1 RON2 block: inactive

How did Cc1cccc(NC(=O)c2ccc(-n3cccn3)c([N+](=O)[O-])c2)c1 do in these assays?
MARV entry inh: inactive; Cycloheximide cs: 32; Shiga inhibitor: inactive; AMA1 RON2 block: inactive; Lassa entry inh: inactive

How did COC(=O)[C@](O)(c1c[nH]c2ccccc12)C(F)(F)F do in these assays?
MARV entry inh: inactive

Results for COc1ccc(/C=C2\SC(=O)N(CC(=O)NCCCn3ccnc3)C2=O)cc1 ?
Cycloheximide cs: 65; Shiga inhibitor: 19; AMA1 RON2 block: inactive

How did Cc1occc1C(=O)O/N=C(\N)c1ccccc1 do in these assays?
MARV entry inh: inconclusive; Cycloheximide cs: 50.6; Shiga inhibitor: 72.4; AMA1 RON2 block: inactive; Lassa entry inh: inconclusive

How did Cc1ccc(-c2nc3ccc(NS(=O)(=O)c4ccccc4)cc3[nH]2)o1 do in these assays?
MARV entry inh: inactive; Cycloheximide cs: 66; Shiga inhibitor: 130; AMA1 RON2 block: inactive; Lassa entry inh: inactive

How did Clc1nc2c(-c3ccccc3)nnn2c2ccccc12 do in these assays?
Cycloheximide cs: 23.8; Shiga inhibitor: inactive; AMA1 RON2 block: inactive

Results for CCOc1ccc2c(c1)C(C)=CC(C)(C)N2S(=O)(=O)c1ccc(C)cc1 ?
MARV entry inh: 2.8µM; Cycloheximide cs: inactive; Shiga inhibitor: inactive; AMA1 RON2 block: inactive; Lassa entry inh: inconclusive

Results for CC(C)n1cnc2cc(NCc3ccccc3O)ccc21 ?
MARV entry inh: inactive; Cycloheximide cs: 52; Shiga inhibitor: 86; AMA1 RON2 block: inactive; Lassa entry inh: inactive

What do the screens show for `CC(C)c1ccc(NC(=S)NN2CCOCC2)cc1`?
MARV entry inh: inconclusive; Cycloheximide cs: 23; Shiga inhibitor: 48; AMA1 RON2 block: inactive; Lassa entry inh: inactive

How did Cc1ccc(C(=O)NC(=S)Nc2ccc(-c3ccc(CO)o3)cc2)cc1 do in these assays?
MARV entry inh: inactive; Cycloheximide cs: inactive; Shiga inhibitor: inactive; AMA1 RON2 block: inactive; Lassa entry inh: inactive

What do the screens show for `CCOc1ccc2c(c1)-c1c(ssc1=S)C(C)(C)N2`?
MARV entry inh: inactive; Cycloheximide cs: inactive; Shiga inhibitor: inactive; AMA1 RON2 block: 19µM; Lassa entry inh: inconclusive

How did CC(C)OC(=O)N(C)C[C@@H]1OCc2cnnn2CCCC(=O)N([C@H](C)CO)C[C@H]1C do in these assays?
AMA1 RON2 block: inactive

How did O=C(Oc1ccc(-c2ccccc2)cc1)N1CCCCC1 do in these assays?
MARV entry inh: inconclusive; Cycloheximide cs: 35; Shiga inhibitor: 65; AMA1 RON2 block: inactive; Lassa entry inh: inactive

Results for COc1ccc(C2CC(c3ccccc3)Oc3cc(C)c(Cl)c(C)c32)cc1 (stereo not given) ?
Cycloheximide cs: inactive; Shiga inhibitor: inactive

Results for CCOC(=O)C1(C)CCCN(C(=O)c2cc(C)oc2C)C1 (stereo not given) ?
AMA1 RON2 block: inactive

What do the screens show for `CCCCOc1ccc(C(=O)N2CCCC2)cc1`?
MARV entry inh: inconclusive; Cycloheximide cs: 36; Shiga inhibitor: 103; AMA1 RON2 block: inactive; Lassa entry inh: inconclusive

How did Cc1noc(C)c1CSCC(=O)Nc1nc(-c2ccc(F)c(F)c2)cs1 do in these assays?
MARV entry inh: inconclusive; AMA1 RON2 block: inactive; Lassa entry inh: inconclusive

Results for O=C(COC(=O)CNC(=O)C1CCCCC1)Nc1ccc2c(c1)OCCO2 ?
MARV entry inh: inactive; Cycloheximide cs: 26; Shiga inhibitor: inactive; AMA1 RON2 block: inactive; Lassa entry inh: inconclusive

What do the screens show for `COc1ccc(OCC(=O)N/N=C/c2ccc(N(C)C)cc2)cc1`?
MARV entry inh: inconclusive; Cycloheximide cs: 25.8; Shiga inhibitor: inactive; AMA1 RON2 block: inactive; Lassa entry inh: inconclusive

How did Cc1cc(NC(=O)CSc2ccc(-c3ccc4c(c3)OCO4)nn2)no1 do in these assays?
Cycloheximide cs: inactive; Shiga inhibitor: inactive

Results for O=C(OCCN1CCOCC1)c1ccccc1 ?
MARV entry inh: inconclusive; Cycloheximide cs: inactive; Shiga inhibitor: inactive; AMA1 RON2 block: inactive; Lassa entry inh: inconclusive

What do the screens show for `COc1cc(-c2nc(Cn3nnc(C(=O)Nc4ccccc4C)c3C)c(C)o2)cc(OC)c1OC`?
MARV entry inh: inconclusive; Lassa entry inh: inactive

How did Cc1cc(C)c2c(N)c(C(=O)NNC(=O)c3ccccc3)sc2n1 do in these assays?
MARV entry inh: inactive; Cycloheximide cs: 45; Shiga inhibitor: 93; AMA1 RON2 block: inactive; Lassa entry inh: inactive

How did Cc1nc([N+](=O)[O-])c(Sc2nc3ccccc3[nH]2)n1Cc1ccccc1 do in these assays?
MARV entry inh: inactive; Cycloheximide cs: inactive; Shiga inhibitor: inactive; AMA1 RON2 block: inactive; Lassa entry inh: inconclusive

How did Cc1ccc(OCC(=O)O)c(-n2nc3ccccc3n2)c1 do in these assays?
MARV entry inh: inactive; Cycloheximide cs: inactive; Shiga inhibitor: inactive; AMA1 RON2 block: inactive; Lassa entry inh: inactive
